Laboratory results reported in PubChem BioAssay AID651564 (Sanford-Burnham Center for Chemical Genomics, 2012).
The list shows a part of the results. Values without a mark were called inactive. The source made the active and inactive calls. Rule as the data show it: active = IC50 below about 80 µM; inactive = the rest.

Experiment: isolated mitochondria fluorescence counter-assay – biochemical, uHTS hits, counter-screen for MPTP inhibitor project, dose response (AID 651564)
Conditions: isolated mitochondria counterscreen, fluorescence read-out

SMILES: CC(Cc1ccccc1)NCCC(c1ccccc1)c1ccccc1 (stereo not drawn)
- IC50: 18.7 µM (active)

SMILES: O=Cc1cn(Cc2ccc(F)cc2Cl)c2ccccc12
- IC50: 22.6 µM (active)

SMILES: COc1ccc(C2NCc3ccc4c(c3-n3cccc32)OCO4)cc1OC (stereo not drawn)
- IC50: > 80 µM
